Where “and” joins values, the source holds several entries; their conditions need not be identical. Identical values can stand only once. Inconclusive results are not listed. Calls of active or inactive are those of the source. The calls were made as follows, unless noted: active = hit-call score of the fitted dose curve at least 0.9, where 1 is the maximum; inconclusive = response in the unintended direction; inactive = score below 0.9.
Tests used:
[1] = biological target: Cytochrome P450 2C19 (Homo sapiens) (UniProt P33261); assay: NVS_ADME_hCYP2C19: NovaScreen (NVS) CYP450-related Enzyme Activity (ADME) Assay for human CYP2C19 (AID 2283113);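 as to AC50: potency for inhibition seen as loss of fluorescent signal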
Procedure, shortened: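 Recombinant insect-cell-expressed enzyme, fluorescent substrate, 1 h after chemical addition, fluorescence intensity. Baseline = acetonitrile vehicle; activity scored as signal loss. Primary HTS single concentration 10 uM, duplicate; actives retested in concentration series.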

[2] = biological target: rat CYP2A2, Cyp2a2 (gene 24895) (UniProt P15149); assay: NVS_ADME_rCYP2A2: NovaScreen (NVS) CYP450-related Enzyme Activity (ADME) Assay for rat CYP2A2 (AID 2283116)
Procedure, shortened: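 Compounds first tested in duplicate at 10 uM, then in singleton concentration series up to 20 uM when over threshold. Activity of the recombinant enzyme read by fluorescence at 0.2 h, normalised to acetonitrile vehicle.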

[3] = biological target: rat CYP2C11, Cyp2c11 (gene 29277) (UniProt P08683); assay: NVS_ADME_rCYP2C11: NovaScreen (NVS) CYP450-related Enzyme Activity (ADME) Assay for rat CYP2C11 (AID 2283118)
Procedure, shortened: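 Screened first at 10 uM in duplicate, hits followed by concentration-response. Recombinant rat enzyme activity monitored by fluorescence 0.33 h post-dosing, normalised to acetonitrile negative control.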

[4] = biological target: rat CYP2A1, Cyp2a1 (gene 24894) (UniProt P11711); assay: NVS_ADME_rCYP2A1: NovaScreen (NVS) CYP450-related Enzyme Activity (ADME) Assay for rat CYP2A1 (AID 2283114; active = hit-call score of the fitted dose curve at least 0.9, where 1 is the maximum; inactive = score below 0.9)
Procedure, shortened: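 Cell-free fluorescence enzyme-activity read on recombinant rat CYP2A1, taken 0.75 h post-dosing. Compounds were screened in duplicate at 10 uM, then hits tested in concentration series (max 20 uM); inhibition scored relative to acetonitrile baseline.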

rat CYP2B1, gene 24300 = assay: NVS_ADME_rCYP2B1: NovaScreen (NVS) CYP450-related Enzyme Activity (ADME) Assay for rat CYP2B1 (AID 2283117)
Procedure, shortened: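 Cell-free fluorescence enzyme assay, recombinant rat CYP2B1, 0.75 h after dosing. Single-concentration duplicates at 10 uM preceded concentration series (max 20 uM) for actives; acetonitrile as negative-control baseline.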

[5] = biological target: rat CYP2C12, Cyp2c12 (gene 25011) (UniProt P11510); assay: NVS_ADME_rCYP2C12: NovaScreen (NVS) CYP450-related Enzyme Activity (ADME) Assay for rat CYP2C12 (AID 2283119)
Experimental: (§1) NVS_ADME_rCYP2C12 is a biochemical, single-readout assay that uses extracted gene-proteins in a cell-free assay. Measurements were taken 0.5 hour after chemical dosing in a 96-well plate.NVS_ADME_rCYP2C12 is one of one assay component(s) measured or calculated from the NVS_ADME_rCYP2C12 assay. It is designed to make measurements of enzyme activity, a form of enzyme reporter, as detected with fluorescence intensity signals by Fluorescence technology.Data from the assay component NVS_ADME_rCYP2C12 was analyzed into 1 assay endpoint. This assay endpoint, NVS_ADME_rCYP2C12, was analyzed in the positive analysis fitting direction relative to Acetonitrile as the negative control and baseline of activity. Using a type of enzyme reporter, loss-of-signal activity can be used to understand changes in the enzymatic activity as they relate to the gene Cyp2c12. Furthermore, this assay endpoint can be referred to as a primary readout, because this assay has produced multiple assay endpoints where this one serves a enzymatic activity function. To generalize the intended target to other relatable targets, this assay endpoint is annotated to the cyp intended target family, where the subfamily is xenobiotic metabolism.
(§2) Binding assays used specific radioligands (tritiated, iodinated) with non-radioactive competitive displacement ligands in agonist or antagonist protocols (as indicated) and various reference compounds and inhibitors to titrate specific binding to receptors and transporters. Most enzyme assays (CYPs, kinases, phosphatases, proteases, HDACs) used recombinant protein and specific substrates (fluorescence mostly, some colorimetric and radioactive) and inhibitors, followed by a biochemical separation of substrate and product. All assays for the biochemical HTS were initially run in duplicate at a single concentration (10 uM for CYP450 assays and 25 uM for all others). […] Each assay was run with positive and negative controls, and concurrent controls on every plate. The follow-up (secondary) screen tested active chemical-pairs in concentration series, as well as a few additional assays not tested in the primary screen, some selected negative inactives, and several cases re-run in the concentration series for confirmatory purposes.

rat CYP2C6, gene 293989 = assay: NVS_ADME_rCYP2C6: NovaScreen (NVS) CYP450-related Enzyme Activity (ADME) Assay for rat CYP2C6 (AID 2283120)
Procedure, shortened: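 Compounds first tested in duplicate at 10 uM, hits (e.g. 30% inhibition) re-run in singleton dose series to a 20 uM top concentration. Enzyme activity of recombinant rat CYP2C6 measured via fluorescent substrate turnover after 1 h; acetonitrile baseline.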

[6] = biological target: rat CYP2C13, Cyp2c13 (gene 171521) (UniProt P20814); assay: NVS_ADME_rCYP2C13: NovaScreen (NVS) CYP450-related Enzyme Activity (ADME) Assay for rat CYP2C13 (AID 2283121)
Procedure, shortened: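 Inhibition is read as decreased fluorescent product formation, referenced to acetonitrile vehicle. Cell-free recombinant rat Cyp2c13 reaction ran 0.75 hour; compounds first at 10 uM in duplicate, then concentration series for actives.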

[7] = biological target: rat CYP2D1, Cyp2d1 (gene 266684) (UniProt P10633); assay: NVS_ADME_rCYP2D1: NovaScreen (NVS) CYP450-related Enzyme Activity (ADME) Assay for rat CYP2D1 (AID 2283122)
Experimental: as §1, with “NVS_ADME_rCYP2D1” for “NVS_ADME_rCYP2C12”, “0.75” for “0.5”, “plate.NVS_ADME_rCYP2D1” for “plate.NVS_ADME_rCYP2C12”, “NVS_ADME_rCYP2D1,” for “NVS_ADME_rCYP2C12,”, “Cyp2d1.” for “Cyp2c12.”
Binding assays used specific radioligands (tritiated, iodinated) with non-radioactive competitive displacement ligands in agonist or antagonist protocols (as indicated) and various reference compounds and inhibitors to titrate specific binding to receptors and transporters. Most enzyme assays (CYPs, kinases, phosphatases, proteases, HDACs) used recombinant protein and specific substrates (fluorescence mostly, some colorimetric and radioactive) and inhibitors, followed by a biochemical separation of substrate and product. All assays for the biochemical HTS were initially run in duplicate at a single concentration (10 uM for CYP450 assays and 25 uM for all others). Assay-chemical combinations meeting a pre-defined threshold (e.g., 30% inhibition and other criteria defined below) were then run in singleton concentration-response format with maximum concentration of 20 uM for CYPs and 50 uM for all others. Each assay was run with positive and negative controls, and concurrent controls on every plate. The follow-up (secondary) screen tested active chemical-pairs in concentration series, as well as a few additional assays not tested in the primary screen, some selected negative inactives, and several cases re-run in the concentration series for confirmatory purposes.

[8] = biological target: rat CYP1A2, Cyp1a2 (gene 24297) (UniProt P04799); assay: NVS_ADME_rCYP1A2: NovaScreen (NVS) CYP450-related Enzyme Activity (ADME) Assay for rat CYP1A2 (AID 2283115)
Experimental: as §1, with “NVS_ADME_rCYP1A2” for “NVS_ADME_rCYP2C12”, “1” for “0.5”, “plate.NVS_ADME_rCYP1A2” for “plate.NVS_ADME_rCYP2C12”, “NVS_ADME_rCYP1A2,” for “NVS_ADME_rCYP2C12,”, “Cyp1a2.” for “Cyp2c12.”
as §2

Sequence of rat CYP2D1, Cyp2d1 (gene 266684) (P10633 whole entry, looked up): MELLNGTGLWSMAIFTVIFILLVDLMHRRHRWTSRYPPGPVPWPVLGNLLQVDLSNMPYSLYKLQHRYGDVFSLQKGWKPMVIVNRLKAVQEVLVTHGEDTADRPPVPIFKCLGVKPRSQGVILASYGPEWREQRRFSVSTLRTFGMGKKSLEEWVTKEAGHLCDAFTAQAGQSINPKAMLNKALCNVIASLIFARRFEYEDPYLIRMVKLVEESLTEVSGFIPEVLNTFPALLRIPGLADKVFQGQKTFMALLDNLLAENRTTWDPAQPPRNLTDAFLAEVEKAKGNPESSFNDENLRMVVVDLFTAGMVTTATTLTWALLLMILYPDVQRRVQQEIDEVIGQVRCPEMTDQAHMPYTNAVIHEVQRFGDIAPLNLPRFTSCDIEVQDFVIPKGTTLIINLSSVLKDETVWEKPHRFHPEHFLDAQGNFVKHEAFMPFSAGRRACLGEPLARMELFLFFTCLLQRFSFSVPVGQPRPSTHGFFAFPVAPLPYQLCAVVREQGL
Sequence of rat CYP2C13, Cyp2c13 (gene 171521) (P20814 whole entry, looked up): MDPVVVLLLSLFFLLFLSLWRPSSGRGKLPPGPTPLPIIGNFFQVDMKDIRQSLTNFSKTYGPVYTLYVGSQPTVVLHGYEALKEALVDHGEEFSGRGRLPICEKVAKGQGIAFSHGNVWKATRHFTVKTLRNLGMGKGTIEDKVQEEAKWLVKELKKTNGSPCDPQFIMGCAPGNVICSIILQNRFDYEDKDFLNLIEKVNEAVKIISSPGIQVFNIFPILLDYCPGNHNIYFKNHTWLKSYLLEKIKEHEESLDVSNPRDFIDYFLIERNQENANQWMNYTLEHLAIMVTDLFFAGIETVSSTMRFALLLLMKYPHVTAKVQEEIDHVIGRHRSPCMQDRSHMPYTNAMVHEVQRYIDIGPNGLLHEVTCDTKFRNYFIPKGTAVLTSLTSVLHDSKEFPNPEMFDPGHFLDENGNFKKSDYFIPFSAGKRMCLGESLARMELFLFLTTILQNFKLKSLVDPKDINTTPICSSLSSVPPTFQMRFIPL
Sequence of rat CYP2C11, Cyp2c11 (gene 29277) (P08683 whole entry, looked up): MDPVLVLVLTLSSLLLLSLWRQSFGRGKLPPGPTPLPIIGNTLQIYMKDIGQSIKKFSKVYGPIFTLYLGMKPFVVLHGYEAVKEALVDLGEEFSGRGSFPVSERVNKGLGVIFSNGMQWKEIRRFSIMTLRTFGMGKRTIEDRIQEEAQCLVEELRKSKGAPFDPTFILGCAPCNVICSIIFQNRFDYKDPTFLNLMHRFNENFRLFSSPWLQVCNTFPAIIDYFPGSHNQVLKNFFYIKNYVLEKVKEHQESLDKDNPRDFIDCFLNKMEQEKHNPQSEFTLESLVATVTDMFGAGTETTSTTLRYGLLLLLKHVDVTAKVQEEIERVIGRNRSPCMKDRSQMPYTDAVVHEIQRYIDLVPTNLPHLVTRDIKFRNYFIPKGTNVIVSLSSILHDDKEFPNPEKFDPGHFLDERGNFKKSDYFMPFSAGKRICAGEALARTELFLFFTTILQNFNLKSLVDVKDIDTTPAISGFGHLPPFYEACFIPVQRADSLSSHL
Sequence of rat CYP2A1, Cyp2a1 (gene 24894) (P11711 whole entry, looked up): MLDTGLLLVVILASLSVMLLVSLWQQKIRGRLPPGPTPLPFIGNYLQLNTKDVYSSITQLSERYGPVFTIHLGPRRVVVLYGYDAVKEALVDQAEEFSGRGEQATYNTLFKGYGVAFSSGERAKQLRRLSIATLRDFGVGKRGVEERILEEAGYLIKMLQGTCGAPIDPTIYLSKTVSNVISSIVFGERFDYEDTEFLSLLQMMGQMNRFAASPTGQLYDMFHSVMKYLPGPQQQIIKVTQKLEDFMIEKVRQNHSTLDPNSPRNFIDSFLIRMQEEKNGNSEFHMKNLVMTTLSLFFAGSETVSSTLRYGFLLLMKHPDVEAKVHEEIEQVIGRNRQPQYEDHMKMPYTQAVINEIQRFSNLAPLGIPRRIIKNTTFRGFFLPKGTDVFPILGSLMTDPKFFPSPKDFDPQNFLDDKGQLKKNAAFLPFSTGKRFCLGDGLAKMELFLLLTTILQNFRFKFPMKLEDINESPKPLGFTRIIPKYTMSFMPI
Sequence of rat CYP2C12, Cyp2c12 (gene 25011) (P11510 whole entry, looked up): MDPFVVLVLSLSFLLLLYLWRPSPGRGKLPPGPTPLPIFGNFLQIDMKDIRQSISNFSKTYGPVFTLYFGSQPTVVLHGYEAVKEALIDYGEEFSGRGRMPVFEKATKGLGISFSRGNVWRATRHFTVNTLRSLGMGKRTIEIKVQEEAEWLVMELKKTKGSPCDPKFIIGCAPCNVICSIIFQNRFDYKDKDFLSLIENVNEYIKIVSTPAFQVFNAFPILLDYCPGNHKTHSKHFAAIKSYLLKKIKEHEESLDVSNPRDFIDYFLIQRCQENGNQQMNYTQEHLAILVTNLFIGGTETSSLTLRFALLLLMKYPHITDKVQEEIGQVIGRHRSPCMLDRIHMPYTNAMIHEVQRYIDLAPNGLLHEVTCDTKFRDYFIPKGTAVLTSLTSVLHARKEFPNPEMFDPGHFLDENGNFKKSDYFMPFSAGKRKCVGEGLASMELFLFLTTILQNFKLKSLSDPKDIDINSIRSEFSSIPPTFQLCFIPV
Sequence of rat CYP2A2, Cyp2a2 (gene 24895) (P15149 whole entry, looked up): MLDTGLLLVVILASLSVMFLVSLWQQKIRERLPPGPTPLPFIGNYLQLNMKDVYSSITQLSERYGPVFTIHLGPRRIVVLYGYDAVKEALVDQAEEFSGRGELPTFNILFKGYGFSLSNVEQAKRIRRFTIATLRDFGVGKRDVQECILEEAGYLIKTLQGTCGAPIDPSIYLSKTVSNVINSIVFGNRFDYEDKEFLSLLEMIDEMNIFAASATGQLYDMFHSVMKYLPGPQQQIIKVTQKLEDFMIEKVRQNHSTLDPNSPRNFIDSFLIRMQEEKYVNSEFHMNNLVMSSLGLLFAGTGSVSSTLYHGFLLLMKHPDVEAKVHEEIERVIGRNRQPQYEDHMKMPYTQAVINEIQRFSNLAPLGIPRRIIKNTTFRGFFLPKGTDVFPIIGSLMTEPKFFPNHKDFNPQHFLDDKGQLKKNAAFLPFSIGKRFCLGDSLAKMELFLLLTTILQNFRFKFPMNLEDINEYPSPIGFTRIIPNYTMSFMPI
Sequence of rat CYP1A2, Cyp1a2 (gene 24297) (P04799 whole entry, looked up): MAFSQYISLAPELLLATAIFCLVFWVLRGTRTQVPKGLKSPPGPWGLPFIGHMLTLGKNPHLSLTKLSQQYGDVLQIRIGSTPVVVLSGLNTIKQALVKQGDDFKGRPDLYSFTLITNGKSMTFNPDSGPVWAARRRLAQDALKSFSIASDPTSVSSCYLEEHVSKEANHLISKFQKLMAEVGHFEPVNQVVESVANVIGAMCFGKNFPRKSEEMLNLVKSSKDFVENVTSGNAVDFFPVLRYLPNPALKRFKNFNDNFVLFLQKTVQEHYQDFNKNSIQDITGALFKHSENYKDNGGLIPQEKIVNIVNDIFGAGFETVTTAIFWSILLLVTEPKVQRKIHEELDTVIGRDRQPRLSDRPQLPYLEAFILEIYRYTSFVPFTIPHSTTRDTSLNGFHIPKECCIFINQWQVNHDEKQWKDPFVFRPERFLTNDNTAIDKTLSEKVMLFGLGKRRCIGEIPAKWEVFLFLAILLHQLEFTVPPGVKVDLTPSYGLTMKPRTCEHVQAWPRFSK

CCOc1cc(C(C)(C)C)ccc1C1COC(c2c(F)cccc2F)=N1 (stereo unspecified)
AC50 [1]: 7620 nM (active)
AC50 [2]: 1.15 µM (active)
AC50 [3]: 10000 nM (active)

CCCCC(O)(Cn1cncn1)c1ccc(Cl)cc1Cl (stereo unspecified)
AC50 [1]: 426 nM (active)
AC50 [4]: 1300 nM (active)
AC50 [2]: 0.0126 µM (active)
AC50 (rat CYP2B1, gene 24300): 0.0547 µM (active)
AC50 [3]: 1850 nM (active)
AC50 [5]: 1580 nM (active)
AC50 (rat CYP2C6, gene 293989): 3590 nM (active)
AC50 [6]: 655 nM (active)
AC50 [7]: 951 nM (active)

CCC(C)n1c(=O)[nH]c(C)c(Br)c1=O (stereo unspecified)
outcome [1]: inactive
AC50 [7]: 3930 nM (active)

CC1(C)C(C(=O)OC(C#N)c2cccc(Oc3ccccc3)c2)C1(C)C (stereo unspecified)
AC50 [1]: 13800 nM (active)

N#Cc1c(Cl)cccc1Cl
outcome (rat CYP2B1, gene 24300): inactive

CC(C)(C)C(=O)C(Oc1ccc(Cl)cc1)n1cncn1 (stereo unspecified)
AC50 [1]: 1320 nM (active)
AC50 [2]: 32 nM (active) and 40.6 nM (active)
AC50 (rat CYP2B1, gene 24300): 549 nM (active) and 1.69 µM (active)
AC50 [3]: 4290 nM (active)
AC50 [6]: 246 nM (active)
AC50 [7]: 6430 nM (active)

CCCCOCN(C(=O)CCl)c1c(CC)cccc1CC
AC50 [1]: 1280 nM (active)
AC50 (rat CYP2C6, gene 293989): 3340 nM (active)
AC50 [6]: 10000 nM (active)

CCOP(=O)(OCC)Oc1nc(Cl)c(Cl)cc1Cl
AC50 [1]: 4090 nM (active)
outcome [8]: inactive

CC(C)NC(=O)N1CC(=O)N(c2cc(Cl)cc(Cl)c2)C1=O
AC50 [1]: 2060 nM (active)
outcome [8]: inactive
AC50 (rat CYP2C6, gene 293989): 2380 nM (active)

CCNC(=O)NC(=O)C(C#N)=NOC
outcome (rat CYP2B1, gene 24300): inactive

CSC(=O)c1c(C(F)F)nc(C(F)(F)F)c(C(=O)SC)c1CC(C)C
AC50 [1]: 7010 nM (active)
AC50 (rat CYP2C6, gene 293989): 2990 nM (active)

C=CCOC(=O)C(C)(C)OC(=O)c1cc(-n2c(=O)cc(C(F)(F)F)n(C)c2=O)ccc1Cl
outcome [5]: inactive

CCN(CC)c1nc(C)cc(OP(=S)(OC)OC)n1
AC50 [1]: 773 nM (active)
AC50 (rat CYP2C6, gene 293989): 723 nM (active)

CCCCC(C#N)(Cn1cncn1)c1ccc(Cl)cc1 (stereo unspecified)
AC50 [1]: 634 nM (active)
AC50 [4]: 563 nM (active)
AC50 [2]: 0.238 µM (active)
AC50 (rat CYP2B1, gene 24300): 1.64 µM (active)
AC50 [3]: 2390 nM (active)
AC50 [5]: 4510 nM (active)
AC50 [6]: 4370 nM (active)
AC50 [7]: 8640 nM (active)

O=C(Nc1ccccc1-c1ccc(Cl)cc1)c1cccnc1Cl
AC50 [1]: 661 nM (active)

Cc1ccc(N=CN(C)C=Nc2ccc(C)cc2C)c(C)c1
AC50 [1]: 5270 nM (active)

CC1(C)CCC(=Cc2ccc(Cl)cc2)C1(O)Cn1cncn1 (stereo unspecified)
AC50 [1]: 252 nM (active)
AC50 [4]: 1110 nM (active)
AC50 [2]: 0.299 µM (active)
AC50 (rat CYP2B1, gene 24300): 1.84 µM (active)
AC50 [3]: 384 nM (active)

CC(C)N1C(=O)N(c2ccccc2)CSC1=NC(C)(C)C
AC50 [3]: 3970 nM (active)

COP(=S)(OC)SCn1nnc2ccccc2c1=O
AC50 [1]: 257 nM (active)
AC50 [4]: 3240 nM (active)
AC50 [2]: 5.47 µM (active)
AC50 (rat CYP2B1, gene 24300): 3.35 µM (active)
AC50 [3]: 419 nM (active)
AC50 (rat CYP2C6, gene 293989): 634 nM (active)
AC50 [6]: 3030 nM (active)
AC50 [7]: 6920 nM (active)

COC(=O)N(C(=O)N1CO[C@@]2(C(=O)OC)Cc3cc(Cl)ccc3C2=N1)c1ccc(OC(F)(F)F)cc1
AC50 [1]: 102 nM (active)
AC50 [5]: 332 nM (active)

CC(C)C1(C)N=C(c2ncccc2C(=O)O)NC1=O (stereo unspecified)
AC50 [2]: 6.92 µM (active)
outcome (rat CYP2B1, gene 24300): inactive

COC(=O)c1c(C(F)F)nc(C(F)(F)F)c(C2=NCCS2)c1CC(C)C
AC50 [1]: 1270 nM (active)
AC50 (rat CYP2C6, gene 293989): 3590 nM (active)
AC50 [7]: 5480 nM (active)

CC1(C)C(C=C(Cl)Cl)C1C(=O)OC(C#N)c1cccc(Oc2ccccc2)c1 (stereo unspecified)
AC50 [1]: 7550 nM (active)

COc1ccc(-c2ccccc2)cc1NNC(=O)OC(C)C
AC50 [1]: 447 nM (active)
outcome [3]: inactive
AC50 [6]: 1170 nM (active)

OC(c1ccc(Cl)cc1)(c1ccc(Cl)cc1)C(Cl)(Cl)Cl
AC50 [1]: 806 nM (active)

CCOC(=O)C(C)OC(=O)c1cc(Oc2ccc(C(F)(F)F)cc2Cl)ccc1[N+](=O)[O-] (stereo unspecified)
AC50 [1]: 4010 nM (active)

COP(=O)(OC)O/C(C)=C/C(=O)N(C)C
outcome [1]: inactive

CC(C)=CC1C(C(=O)OCc2coc(Cc3ccccc3)c2)C1(C)C (stereo unspecified)
AC50 [1]: 8700 nM (active)
AC50 [7]: 5370 nM (active)

Nc1cnn(-c2ccccc2)c(=O)c1Cl
AC50 [7]: 2370 nM (active)

COC(=O)NC(=S)Nc1ccccc1NC(=S)NC(=O)OC
AC50 [1]: 10000 nM (active)

CCOP(=S)(OCC)Oc1nc(Cl)n(C(C)C)n1
AC50 [1]: 317 nM (active)
AC50 (rat CYP2C6, gene 293989): 837 nM (active)

Cc1c(COC(=O)[C@@H]2[C@H](/C=C(\Cl)C(F)(F)F)C2(C)C)cccc1-c1ccccc1
AC50 [1]: 12900 nM (active)
outcome [2]: inactive

CCN(CC)C(=O)C(C)Oc1cccc2ccccc12 (stereo unspecified)
AC50 [1]: 1150 nM (active)
AC50 [2]: 5.89 µM (active)
AC50 [3]: 951 nM (active)
AC50 (rat CYP2C6, gene 293989): 4210 nM (active)

From PubChem BioAssay (EPA / NIEHS)
